The panel holds about 83,000 compounds, 20% with a hit somewhere; the sample as a whole holds those more often.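 How to read the values: 0–100, growth inhibition (40 = 60% inhibited); 0, no net growth; -100 to 0, cell death (-40 = 40% of starting cells died; -100 = all dead).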 A number with no mark means an inactive call. Calls of active or inactive are those of the source. Rule for the calls: active = growth percent below 10; inactive = the rest.

Common to all, as to test: NCI-60 one-dose screen, 48 h (100 = growth as untreated, 0 = no growth, -100 = all killed)
Common to all, as to details: 10 µM unless noted

In experiment [1] the test system is SR leukemia.
Experiment [2] relates to RPMI-8226 leukemia.
The test system of experiment [3] is OVCAR-8 ovarian.
Experiment [4] has as its system OVCAR-5 ovarian.
Experiment [5] relates to OVCAR-4 ovarian.
The subject of experiment [6] is SK-OV-3 ovarian.
The subject of experiment [7] is IGROV1 ovarian.
Experiment [8] relates to OVCAR-3 ovarian.
The subject of experiment [9] is HS 578T breast.
Experiment [10] relates to NCI/ADR-RES ovarian.

Turning to `NCCCN1CCCC1=O`, the growth in [1] was 88.2%; in experiment [2], 107%; in experiment [3], 97.5%; in experiment [4] it was 110%; in experiment [5], 111%; in experiment [6] it was 116%. Moreover, the growth in experiment [7] was 104%; in experiment [8] it was 112%; in experiment [9], 109%; in experiment [10] it was 101%.

Consider `COC1OC(C(O)C(O)CO)C(O)C(O)C1O` (stereo not given), for which the growth in experiment [1] is 97.7%; in experiment [2] it was 93.3%; in experiment [3] it was 105%; in experiment [4] it was 88.7%; in [5] it was 109%; in [6], 95.6%. The growth in experiment [7] was 103%; in experiment [8] it was 109%; in [9] it was 109%; in [10] it was 106%.

With `O=C(O)c1c[nH]c2ccccc2c1=O`, the growth in experiment [1] was 99.9%; in experiment [2], 97.8%; in experiment [3] it was 108%; in [4], 93.9%; in [5], 93.4%; in experiment [6], 92.3%. Also, the growth in [7] was 99.2%; in experiment [8], 107%; in [9] it was 112%; in experiment [10], 104%.

With `N#C/C(=C\NC(=S)N=Nc1c(O)[nH]c2ccccc12)c1nc2ccccc2s1`, the growth in experiment [1] was 77.3%; in experiment [2] it was 97%; in experiment [3] it was 96%; in experiment [4], 105%; in experiment [5], 93.7%; in experiment [6], 92.8%. For the same molecule, the growth was 85.4% in [7], 103% in experiment [8], 94.6% in experiment [9] and 103% in experiment [10].

Take `C[n+]1cc2cc3c(cc2c2ccccc21)OCO3`: the growth in [1] was 15.6%; in [2] it was 40.3%; in experiment [3] it was 77.9%; in experiment [4] it was 74%; in experiment [5], 52.3%; in [6], 46%. Besides, the growth in experiment [7] was 84.1%; in experiment [8] it was 51.5%; in [9] it was 42.1%; in [10], 106%.

On to `CN1CCCN(C(c2ccccc2)c2ccc(Br)cc2)CC1` (stereo not given), for which the growth is 4.87% (active) in experiment [1]; 84.1% in [2]; 93.9% in [3]; 92.6% in [4]; 84.7% in experiment [5]; 81.5% in [6]. The growth in [7] was 78.6%; in experiment [8], 69.9%; in [9], 42.4%; in experiment [10], 79.1%.

Consider `CC(C)(C)CC1(C)NC(=O)NC1=O` (stereo not given), for which the growth in [1] was 134%; in experiment [2] it was 73.3%; in [3] it was 109%; in experiment [4] it was 89.1%; in experiment [5], 106%; in [6] it was 115%. The growth was 125% in [7], 120% in experiment [8], 105% in [9] and 99.7% in [10].

`NNc1ncccn1`: the growth in [1] was 98.2%; in experiment [2], 108%; in [3] it was 108%; in [4], 108%; in experiment [5], 101%; in [6], 105%. The growth in experiment [7] was 111%; in [8], 101%; in experiment [9], 91.5%; in experiment [10] it was 104%.

For the molecule `C=C1C(=O)C2CCC1C2` (stereo not given), the growth in experiment [1] was 96.7%; in [2], 106%; in experiment [3] it was 109%; in experiment [4], 101%; in experiment [5], 111%; in experiment [6], 105%. Also, the growth in [7] is 111%; in experiment [8] it was 95.2%; in [9] it was 73.7%; in [10] it was 105%.

As for `Cc1ccc[n+](CCC(N)=O)c1`, the growth in [1] was 59.8%; in experiment [2], 102%; in experiment [3], 103%; in experiment [4], 93.8%; in experiment [5], 87.4%; in experiment [6], 94.7%. Also, the growth in [7] is 98.7%; in [8] it was 111%; in [9], 87.3%; in [10] it was 97.4%.

For the molecule `N#Cc1ccc(OC(=O)Nc2c(Cl)cc(Cl)cc2Cl)cc1`, the growth was 101% in [1]; 107% in experiment [2]; 105% in experiment [3]; 103% in [4]; 109% in experiment [5]; 99.7% in experiment [6]. Moreover, the growth in experiment [7] was 98.7%; in [8] it was 112%; in experiment [9], 106%; in experiment [10], 111%.

`O=S(=O)(O)c1cccnc1`: the growth in [1] was 100%; in [2] it was 66.4%; in [3], 104%; in experiment [4] it was 119%; in [5], 114%; in [6], 103%. Also, the growth in [7] was 132%; in experiment [8], 111%; in experiment [9], 110%; in [10], 128%.

As to `CCCC(=O)c1cccs1`, the growth in [1] was 95.8%; in [2], 105%; in experiment [3] it was 107%; in [4], 100%; in experiment [5] it was 103%; in experiment [6] it was 103%. The growth in experiment [7] was 110%; in experiment [8], 107%; in [9] it was 95.2%; in experiment [10], 101%.

For `O=C(O)c1ccc(OCc2ccccc2)cc1`, the growth in experiment [1] is 99.8%; in [2] it was 97.5%; in experiment [3], 97.9%; in experiment [4], 93.5%; in experiment [5] it was 102%; in experiment [6] it was 98.8%. In addition, the growth is 91.1% in experiment [7], 118% in experiment [8], 96% in experiment [9] and 104% in [10].

Take `S=c1nc(-c2ccccn2)c(-c2ccccn2)n[nH]1`: the growth was 99.2% in experiment [1]; 112% in experiment [2]; 103% in experiment [3]; 111% in experiment [4]; 108% in experiment [5]; 112% in experiment [6]. Also, the growth in experiment [7] was 103%; in [8], 107%; in experiment [9], 105%; in experiment [10], 102%.

`CCOc1ccc(NC(=S)N2CCC(CCCC3CCN(C(=S)Nc4ccc(OCC)cc4)CC3)CC2)cc1`: the growth in [1] was 95.2%; in experiment [2], 65.8%; in experiment [3] it was 92.2%; in experiment [4], 102%; in experiment [5], 85.1%; in experiment [6] it was 91.1%. For the same molecule, the growth in experiment [7] is 94.5%; in [8], 79.3%; in [9], 85.3%; in [10], 94%.

Source of the values: PubChem BioAssay (NCI).
